Laboratory results from ChEMBL document CHEMBL1157539, “Thousands of chemical starting points for antimalarial lead identification” (Nature, 2010).

Tests used:
Assay type in all cases: functional
Plasmodium falciparum [1] = assay: GSK_TCMDC: Inhibition of Plasmodium falciparum 3D7 in whole red blood cells, using parasite LDH activity as an index of growth. Test compounds present at 2uM
Plasmodium falciparum [2] = assay: GSK_TCMDC: Inhibition of Plasmodium falciparum Dd2 in whole red blood cells, using parasite LDH activity as an index of growth. Test compounds present at 2uM
HepG2 = assay: GSK_TCMDC: Percent inhibition of human HepG2 cell line. Test compounds present at 10uM.

Row | SMILES | Inhibition (Plasmodium falciparum [1]) [%] | Inhibition (Plasmodium falciparum [2]) [%] | Inhibition (HepG2) [%]
1 | COc1ccc(CN2CCC(N3CC(c4ccccc4)(c4ccccc4)OCC3=O)C2)c(O)c1.O=C(O)C(F)(F)F (stereo not drawn) | 96 | 27 | 10
2 | COc1ccc2nccc([C@@H](O)CN3CCC(NCc4ccc5c(c4)oc(=S)n5C)CC3)c2c1.O=C(O)/C=C/C(=O)O | 100 | 68 | 14
3 | CS(=O)(=O)c1cccc(-c2cnc3[nH]cc(-c4ccc(CCC(=O)O)cc4)c3c2)c1 | 97 | 99 | 1
4 | COc1ccc2nccc([C@@H](O)CN3CCC(NCCNc4cccc(F)c4)CC3)c2c1.CS(=O)(=O)O | 98 | 73 | 11
5 | COc1ccc(CCNCCCCNCCc2ccc(OC)c3ccccc23)c2ccccc12.CS(=O)(=O)O | 100 | 33 | 100
6 | Cl.FC(F)(F)c1ccc(COc2cc(Cl)ccc2Cn2ccnc2)cc1 | 95 | 0 | 13
7 | CC(Cc1ccc(OCc2ccccc2)cc1)Nc1nc(O)c2ccccc2n1.Cl (stereo not drawn) | 98 | 96 | 2
8 | N#Cc1cncc(-c2nc3c(N4CCN(c5cnccn5)CC4)cccc3n2CCNCc2ccccc2)c1.O=C(O)C(F)(F)F | 99 | 31 | 0
9 | COc1ccc2c(c1)[nH]c1c(C=Cc3ccccc3)nccc12.O=[N+]([O-])O | 91 | 6 | 19
10 | COc1ccc(C(=O)Nc2ccc(Cl)cc2C(=O)Nc2ccncc2)cc1 | 91 | 29 | 7
11 | COc1ccc2nccc([C@@H](O)CN3CCC(NC(=O)C(c4cccs4)N4CCN(c5ccc(F)cc5)CC4)CC3)c2c1 (stereo partly drawn) | 97 | 45 | 9
